Rows were chosen to be rich in hits. Some 5.7% of all compounds tested hit in one or more screens of this group.
Giardia kill: Small Molecules that selectively kill Giardia lamblia: qHTS; activity change, % at 7.66 µM, hits read low; Giardia lamblia trophozoite viability; 340,000 compounds, 0.15% hits; AID 540267, 2011; in the data active = activity change below about -80%; inconclusive = between about -30% and that limit;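 note: parasites exposed to compound for two days anaerobically before the ATP read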
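Media and compound were dispensed first, then trophozoites at 100 cells/well; plates sat 48 hrs at 37 deg C without oxygen before ATP luminescence reagent was added and read after 15-30 min at room temperature.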
KB-V1 cytotox: qHTS assay for MDR1-selective chemotherapeutics: Primary screen using the drug-selected MDR subline cells KB-V1; KB-V1 MDR cells viability, CellTiter-Glo, 72 h; Potency, µM (doses to about 46.1 µM), usual class: cytotoxic; 400,000 compounds, 3.4% hits; note: potency is the fitted concentration of half-maximal effect; nearly all actives have a fitted effect of over 60% in size
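Luminescent ATP read-out (CellTiter-Glo, 10 min) measures survival of drug-selected KB-V1 MDR cells after 72 h, 37 degrees C compound exposure. Medium: phenol-red-free DMEM, 10% FBS. Values from fitted concentration-response curves.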
A549 tox: Nrf2 qHTS screen for inhibitors: counterscreen for cytotoxicity. 390,000 compounds, 0.16% hits. A549 ARE-Fluc cells, CellTiter-Fluor viability, 18-24 h. AID 504648, 2011. Potency, µM (series often up to 46 µM), without a hit: at the highest dose activity change, negative = cytotoxicity, usual class: inhibitors; note: potency is the fitted concentration of half-maximal effect
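A549 ARE_Fluc cells in 5% FBS OPTI-MEM were exposed to compounds in concentration-response for 18-24 h at 37 deg C. Viability was read by CellTiter-Fluor fluorescence (Ex 405/Em 525) after 30 min, before the luciferase read.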
PI4K2A inh: qHTS for small molecular inhibitors of PI4K2A; purified PI4K2A, ADP-Glo luminescence, 1 h; active compounds read low; activity change, negative = inhibition, % at 76.9 µM; 420,000 compounds, 0.13% hits; in the data active = activity change below about -50%; inconclusive = mostly about -30% to -49%;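 note: -100% = wells without enzyme as full effect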
Target sequence (Q9BTU6 whole entry, looked up): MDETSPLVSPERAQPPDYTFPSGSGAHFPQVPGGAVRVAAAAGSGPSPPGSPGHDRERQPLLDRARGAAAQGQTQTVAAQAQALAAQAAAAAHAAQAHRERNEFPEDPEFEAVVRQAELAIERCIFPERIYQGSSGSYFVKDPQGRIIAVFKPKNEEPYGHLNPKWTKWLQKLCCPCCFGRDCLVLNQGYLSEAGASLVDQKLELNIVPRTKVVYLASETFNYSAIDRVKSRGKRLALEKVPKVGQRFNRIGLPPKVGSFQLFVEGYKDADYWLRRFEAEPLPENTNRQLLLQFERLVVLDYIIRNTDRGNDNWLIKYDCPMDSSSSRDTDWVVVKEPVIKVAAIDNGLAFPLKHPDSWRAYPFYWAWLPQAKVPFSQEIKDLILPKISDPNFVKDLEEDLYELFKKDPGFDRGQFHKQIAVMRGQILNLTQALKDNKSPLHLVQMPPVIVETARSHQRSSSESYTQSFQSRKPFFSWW
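Compounds are screened against recombinant PI4K2A using PI as substrate and ATP, the latter dispensed at 300 microM. Reactions run one hour at ambient temperature before ADP-Glo detection; full inhibition defined by wells lacking enzyme.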
Nrf2 inh: Nrf2 qHTS screen for inhibitors; A549 ARE-Fluc reporter, luciferase luminescence, 18-24 h; Potency, µM (doses to about 46 µM), for inactives: at the highest dose activity change, negative = inhibition, actives largely listed as inhibitors; 360,000 compounds, 2.1% hits; note: potency is the fitted concentration of half-maximal effect; nearly all actives have a fitted effect of over 60% in size
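Concentration-response testing used A549 ARE_Fluc cells at 5000 cells/well. Following an 18-24 h compound incubation, viability was read by fluorescence (Ex 405/Em 525) and luciferase output by luminescence.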
KB-3-1 tox: qHTS assay for MDR1-selective chemotherapeutics: Primary screen using the parental adenocarcinoma cell KB-3-1; KB-3-1 viability, CellTiter-Glo ATP luminescence, 72 h; Potency, µM (highest dose often 46.1 µM), hits mostly cytotoxic; 400,000 compounds, 1.4% hits; AID 1347075, 2019; note: potency is the fitted concentration of half-maximal effect; nearly all actives have a fitted effect of over 60% in size
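Parental KB-3-1 adenocarcinoma cells in phenol-red-free DMEM with 10% FBS were pin-treated with compounds at several concentrations, incubated 72 h at 37 °C, and viability read by CellTiter-Glo luminescence; concentration-effect curves were fitted after normalization.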
* hit, by the source's call; i = inactive; u = inconclusive; x = not tested or not shown. Unless noted, calls come from the whole dose curve; as a rule, active = well fitted curve in the direction sought with a large enough effect; inconclusive = small, poorly fitted or top-dose-only effect, or another doubt; inactive = no such curve, though single readings can be large; an effect the other way counts as inactive or inconclusive. Unless noted, % is set by controls: 0 for no effect and ±100 for the full control effect.

SMILES | Giardia kill | KB-V1 cytotox | A549 tox | PI4K2A inh | Nrf2 inh | KB-3-1 tox
Cc1noc(C)c1COC(=O)c1ccccc1Sc1ccccc1C#N | 6.3 | u | -10.5% | 0.6 | 18.4µM* | i
COc1ccc(CNc2nc3c(c(=O)n(Cc4ccc(Br)cc4)c(=O)n3C)n2C)cc1 | -18.2 | 9.2µM* | -24.9% | -1.9 | 18.4µM* | u
CC(C)Cn1c(=O)c2sccc2n2c(CCCC(=O)NCCc3ccc(Cl)cc3)nnc12 | x | x | 6.3% | 0.9 | -16.5% | x
COc1ccc2c(C)cc(SCC(=O)Nc3ncc(Cl)cc3Cl)nc2c1 | 32.5 | 18.4µM* | 11.5% | 0.9 | -1.2% | i
Cn1cc(/C=C/c2ccnc3ccccc23)c2ccccc21 | x | i | x | x | x | u
Nc1ccc(Oc2ncccn2)cc1 | 19.9 | i | -0.7% | -53.7* | -15.8% | i
CCN(CC)S(=O)(=O)c1cccc(C(=O)N[C@H](C(=O)Nc2nc3ccc(F)cc3s2)C(C)C)c1 | u | 5.8µM* | u | -0.7 | u | 14.6µM*
C[C@H]1[C@@H](OC(=O)NCCc2c[nH]c3ccccc23)CC[C@@]23CCCN2C(=O)CCC[C@@H]13 | x | x | x | -1.8 | x | x
O=C(CSc1nnc(-c2cccnc2)n1-c1ccc(Cl)cc1)Nc1ccccc1-c1ccccc1 | x | x | x | -3.9 | x | x
C=CCn1c(SCC(=O)Nc2cccc(S(N)(=O)=O)c2)nc2sc(C)c(C)c2c1=O | -9.8 | 23.1µM* | u | 1.9 | 16.4µM* | i
CCN(CC)C(=O)CSc1nnc(-c2ccccn2)n1C | x | x | x | -1.6 | x | x
COc1ccc2c(c1)OC[C@H]1[C@H]2N2C(=O)c3ccccc3NC(=O)[C@@]2(C)[C@H]1c1ccccc1 | -12.8 | u | 1.8% | -3.2 | u | 20.6µM*
Cc1ccc(S(=O)(=O)NCCC2=CCCCC2)cc1C(N)=O | -5.6 | i | -4.9% | -4.2 | 10.3µM* | i
Cc1ccc(-c2noc(CN(C(=O)C(c3ccccc3)c3ccccc3)C(C)C)n2)cc1 | 5.9 | 8.2µM* | -0.1% | -0.8 | u | u
C[C@@H]1[C@@H](O)C[C@@]2(CC(=O)c3ccccc3O2)O[C@H]1c1ccccc1 | x | x | x | -4.6 | x | x
CCOc1ccc(NC(=O)c2cccc(OC(=S)N3CCC(C)CC3)c2)cc1 | 12.3 | 18.4µM* | -28.5% | 0.2 | u | i
Cc1cc2oc3c(c(=O)c2cc1C)C(c1cccc(Br)c1)N(Cc1ccco1)C3=O (stereo not drawn) | 14.9 | i | -17.6% | -4.2 | 8.2µM* | i
CCc1cc(=O)oc2cc(OS(C)(=O)=O)ccc12 | 8.9 | i | -2.7% | 1.4 | -17.1% | i
COc1cc(Nc2nc(-c3ccccc3)c3cc(C)ccc3n2)cc(OC)c1OC | 7.6 | 20.6µM* | -11.1% | -0.6 | u | u
Cc1nc(/C=C/c2ccccc2)[nH]c(=O)c1-c1ccccc1 | 12.9 | 18.4µM* | -16.1% | -1.9 | u | u
CCOc1ccc(NC(=O)c2cc(OC)nc3ccccc23)cc1 | 7.8 | u | -16.2% | -0.3 | u | 1.16µM*
CCCCN1C(=O)N2Cc3ccc(C)cc3C2CS1(=O)=O (stereo not drawn) | x | x | x | -1.8 | x | x
Cc1cc(N2CCN(C/C=C/c3ccccc3)CC2)n2ncnc2n1 | 27.0 | 9.2µM* | -6.3% | -2.0 | u | i
COc1ccc(C2=CCCCCC2)c(OC)c1OC | -7.3 | i | 0.4% | -4.6 | 9.3% | i
CCOC(=O)c1[nH]c2ccc(OC)cc2c1NC(=S)N1CCN(c2ccccc2OC)CC1 | 0.4 | u | 1.8% | 4.4 | -6.8% | 8.2µM*
SMILES | Giardia kill | KB-V1 cytotox | A549 tox | PI4K2A inh | Nrf2 inh | KB-3-1 tox
COc1ccc(CCNC(=O)CCCCn2c(=O)c3ccccc3n(Cc3ccc(Cl)cc3)c2=O)cc1OC | x | i | -14.6% | 0.8 | u | i
O=C(Nc1ccc(F)cc1)Nc1nc2ncccn2c1-c1ccc(F)cc1 | x | x | x | 3.4 | x | x
O=C1C=CC(O)(c2cc(=O)c3c(O)cc(O)cc3o2)C=C1 | -6.3 | 5.8µM* | u | u | u | u
N#CC1=C(N)SC2(CCCCC2)SC1c1ccccc1 (stereo not drawn) | 1.5 | i | -0.5% | 20.5 | x | i
O=C(c1ccco1)N(Cc1cc2ccccc2[nH]c1=O)C1CCCCC1 | 16.7 | i | -9.8% | 4.5 | 22.2% | i
COc1ccccc1/C=C/C=N/N1CCN(Cc2ccc(Cl)cc2)CC1 | 7.0 | i | 2.5% | 13.9 | x | i
CN(Cc1c(F)cccc1Cl)C(=O)c1cccc(S(=O)(=O)N2CCN(Cc3ccccc3)CC2)c1 | -5.3 | i | 0.2% | 2.9 | u | i
CCc1c(C)c(C#N)c2[nH]c3ccccc3n2c1=S | -6.6 | 7.31µM* | u | -13.4 | u | u
CCC(=O)N(CCC(c1ccccc1)c1ccco1)Cc1cccs1 (stereo not drawn) | 13.3 | u | 0.5% | 5.3 | 12.2% | i
O=S(=O)(CS(=O)(=O)c1ccccc1)c1ccccc1 | 11.7 | i | -4.7% | 5.5 | -0.5% | u
CN(C)S(=O)(=O)Oc1ccsc1C(=O)Nc1ccccc1Cl | -9.9 | i | -17.7% | 4.3 | u | i
Cc1[nH]c2ccccc2c1CCN(Cc1cccs1)C(=O)Nc1cccc2c1OCO2 | x | x | x | 6.0 | x | x
CC(C)Cn1nc(NC(=O)c2cccs2)c2cc3ccccc3nc21 | 1.0 | i | 3.9% | -3.2 | 16.4µM* | i
COc1ccc(/C=N/NC(=O)c2cccc(OC(F)(F)C(F)F)c2)cc1O | -0.1 | i | -0.9% | -4.0 | 6.9% | i
Cn1c(N)c(C(=O)COC(=O)C2(c3ccc(F)cc3)CCCC2)c(=O)n(C)c1=O | 29.4 | u | -5.9% | -18.5 | u | i
CC(C)(C)OC(=O)CC(=O)NNC(=O)c1cc2ccccc2[nH]1 | x | x | -5.7% | x | -15.5% | x

High-throughput results deposited in PubChem BioAssay by National Center for Advancing Translational Sciences (NCATS).
